Our source for the growth values is PubChem BioAssay (NCI).

Common to all, as to test: NCI-60 one-dose screen, 48 h (100 = growth as untreated, 0 = no growth, -100 = all killed)
Common to all, as to settings: 10 µM unless noted

Assay [1] relates to NCI-H23 lung.
The subject of assay [2] is NCI-H226 lung.
For assay [3], the system named is NCI-H322M lung.
Assay [4] concerns HOP-62 NSCLC.
For assay [5], the system named is NCI-H460 lung.
Assay [6] relates to HOP-92 NSCLC.
Assay [7] has as its system NCI-H522 lung.
Assay [8] deals with A549/ATCC NSCLC.
In assay [9] the test system is 786-0 renal.
The subject of assay [10] is COLO 205 colon.
Assay [11] has as its system DU-145 prostate.
In assay [12] the test system is K-562 leukemia.
In assay [13] the test system is MALME-3M melanoma.
The test system of assay [14] is MDA-MB-231 breast.
Assay [15] concerns RXF 393 renal.
Assay [16] concerns SF-268 CNS.
Assay [17] has as its system SF-295 CNS.
Assay [18] has as its system SF-539 CNS.
For assay [19], the system named is UACC-257 melanoma.
The subject of assay [20] is M14 melanoma.

About 83,000 compounds went through this panel and 20% of them were active in at least one assay; those are over-represented in the sample as a whole.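 Each cell line was grown in a 96-well plate and treated with one concentration of compound for 48 hours. Values below 10 were considered active.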 Unmarked numbers belong to inactive results. Active and inactive are the calls of the source.

On to `N#Cc1c(NC(=O)c2cccc(Br)c2)sc2c1CCCC2`, for which the growth in assay [1] was 91%; in assay [2] it was 89.8%; in assay [3] it was 79.1%; in assay [4], 83.3%; in assay [5], 75.3%; in assay [6] it was 86.2%. In addition, the growth in [7] was 75.9%; in assay [8], 75.2%; in [9] it was 82.6%; in [10], 94.2%; in assay [11] it was 89.7%; in assay [12] it was 22.5%. Further, the growth was 62.4% in assay [13]; 82.2% in assay [14]; 96.8% in [15]; 97.6% in assay [16]; 80.8% in assay [17]; 86.6% in assay [18]. Moreover, in [19], the growth was 83.4%.

Turning to `C=C1C(=O)O[C@H]2[C@H]1CC/C(COC(=O)CCCc1c[nH]c3ccccc13)=C\CC[C@@]1(C)O[C@@H]21`, the growth in assay [1] is 65.9%; in assay [2], 76.7%; in assay [3] it was 104%; in [4] it was 89.8%; in assay [5], 85.9%; in assay [6] it was 44.6%. Besides, the growth in [7] was 39.9%; in assay [8], 72%; in assay [9], 14.2%; in [10], 64.8%; in assay [11], 49.6%; in assay [12], -9.04% (active). In addition, the growth is 86.4% in [13]; 35.4% in assay [14]; 32.7% in assay [15]; 60.8% in assay [16]; 82% in [17]; 41.7% in assay [18]. Besides, the growth in assay [19] is 64.1%; in assay [20], 53.1%.

Turning to `C=C1C(=O)O[C@H]2[C@H]1CC/C(CNC(=O)/C=C/c1ccc(Br)cc1)=C\CC[C@@]1(C)O[C@@H]21`, the growth is -9.66% (active) in assay [1]; 12.3% in assay [2]; 39.6% in assay [3]; 41.2% in assay [4]; 4.75% (active) in assay [5]; -26.2% (active) in assay [6]. In addition, the growth in assay [7] was -71.2% (active); in assay [8], 14.2%; in [9] it was -63.4% (active); in assay [10] it was -64.9% (active); in assay [11], -98.7% (active); in assay [12], 0.48% (active). Besides, the growth in [13] is -78% (active); in assay [14] it was -80.6% (active); in assay [15] it was -89.2% (active); in assay [16], -29.4% (active); in [17] it was 49.6%; in [18], -91.7% (active). The growth in [19] was -40.5% (active).

For `Nc1c(C(=O)Nc2cccc3ccncc23)sc2nc3c(cc12)C(=O)CCC3`, the growth in assay [1] is 58.1%; in assay [2] it was 73.8%; in [3] it was 72.3%; in [4], 62.8%; in [5], 11.6%; in assay [6] it was 69.6%. Also, the growth in assay [7] is -15.7% (active); in assay [8], 38.6%; in assay [9], 44.5%; in assay [10] it was 28.2%; in assay [11] it was 38.5%; in [12], 24.8%. The growth in [13] was 63.7%; in [14], 62.8%; in assay [15] it was 29.8%; in assay [16], 55.1%; in assay [17], 20.1%; in assay [18], 16.1%. Besides, the growth in [19] is 49.2%.

Take `O=C1Nc2cc(-c3ccncc3)ccc2/C1=C/c1ccc[nH]1`: the growth was 58.5% in assay [1]; 78.5% in assay [2]; 84% in [3]; 105% in assay [4]; 98.9% in assay [5]; 104% in assay [6]. The growth was 75.2% in [7]; 101% in assay [8]; 102% in assay [9]; 112% in assay [10]; 88.1% in [11]; 98.3% in assay [12]. Besides, the growth is 65.8% in assay [13]; 65.2% in assay [14]; 93.1% in assay [15]; 94.5% in [16]; 102% in assay [17]; 91.9% in assay [18]. In addition, the growth in [19] was 114%.

With `NC(=S)N/N=C(\c1ccc(Cl)cc1)C1CC1`, the growth was 89.7% in assay [1]; 74.7% in [2]; 88% in [3]; 80.1% in assay [4]; 102% in [5]; 97.2% in assay [6]. The growth in [7] is 97.3%; in [8], 92.5%; in [9] it was 105%; in assay [10] it was 92.6%; in assay [11] it was 99%; in [12], 38.3%. Also, the growth in assay [13] was 87.1%; in assay [14], 70%; in assay [15] it was 104%; in assay [16] it was 98.2%; in [17], 83.1%; in assay [18], 88.6%. The growth in assay [19] is 63.7%; in assay [20], 87.7%.

For `Fc1cc(C2=NNC(c3ccc[nH]3)C2)ccc1-n1ccc(C(F)(F)F)n1` (stereo unspecified), the growth in assay [1] was 89.2%; in assay [2], 83.9%; in assay [3], 86.3%; in [4], 80.3%; in [5], 64.8%; in assay [6], 102%. Also, the growth in [7] was 73.6%; in [8], 68.4%; in [9], 85.8%; in assay [10], 109%; in assay [11] it was 82.8%; in assay [12] it was 62.2%. For the same compound, the growth was 93.7% in [13]; 62.7% in [14]; 105% in assay [15]; 67.3% in assay [16]; 71.3% in assay [17]; 88.1% in assay [18]. In addition, the values for the growth in assay [19] and in assay [20] were 98.5% and 96.4%, respectively.

Consider `COc1cc2c(cc1[N+](=O)[O-])-c1ccc([N+](=O)[O-])cc1/C2=N/NC(N)=S`, for which the growth in [1] is 71.5%; in assay [2], 62.6%; in assay [3], 93.9%; in [4], 99.9%; in assay [5], 29.6%; in [6], 78.3%. In addition, the growth was 35.5% in [7]; 69.2% in assay [8]; 70.6% in [9]; 66.7% in [10]; 79% in assay [11]; 59.9% in assay [12]. Besides, the growth in assay [13] is 93.7%; in [14], 74.4%; in assay [15], 68.2%; in assay [16], 73.9%; in assay [17], 43.6%; in assay [18] it was 73%. In addition, the growth was 75.5% in assay [19] and 82.8% in assay [20].
